33 molecules from PubChem BioAssay (NCATS) can be followed below.

Each structure is given as a SMILES string. For part of these data: Measured potencies and affinities stand elsewhere. Active and inactive are the calls of the source. How the calls were made is not given here.
Wherever efficacy is given: 0% is about no effect.

A short description of one assay: qHTS profiling of the MIPE4 collection as inhibitors of Plasmodium falciparum (DD2) proliferation (AID 743345). Conditions: P. falciparum Dd2 in erythrocytes, SYBR Green DNA, 72 h; at 28.5 µM (top of the series) unless noted. An outline of the steps: (§1)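 Parasite DNA was quantified by SYBR Green I fluorescence (ex 485, em 535 nm) after overnight lysis in saponin/Triton buffer at room temperature. Cultures at 0.3% parasitemia and 2.5% hematocrit were first exposed to compound for 72 h at 37 C; signals were normalised to artemisinin (0.29 uM) and vehicle wells.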
With `O=C(O)C(=O)c1cn(Cc2ccccc2)c2ccc(-c3ccc(OC(F)(F)F)cc3)cc12`, the parasite growth remaining, % of DMSO control (lower = more inhibition) was 108%.

For `COC1(CS(=O)c2ccccc2)CCN(CCc2c[nH]c3ccc(F)cc23)CC1` (stereo not drawn), the parasite growth remaining, % of DMSO control (lower = more inhibition) was 55.9%.

Regarding `Oc1cc(Cl)ccc1Oc1ccc(Cl)cc1Cl`, the parasite growth remaining, % of DMSO control (lower = more inhibition) was 8.79%.

Regarding `C[C@@H]1[C@@H](CC(C[C@H]2O[C@@H]3O[C@]4(C)CC[C@@H]5[C@H](C)CC[C@@H]([C@H]2C)[C@@]35OO4)C[S+](=O)([O-])c2ccc(COC(=O)N(C)C)cc2)O[C@@H]2O[C@]3(C)CC[C@H]4[C@H](C)CC[C@@H]1[C@@]24OO3` (stereo partly drawn), the parasite growth remaining, % of DMSO control (lower = more inhibition) came out at 6.65%.

For the molecule `COc1ccc(C(=O)c2c(C)n(CCN3CCOCC3)c3ccccc23)cc1`, the parasite growth remaining, % of DMSO control (lower = more inhibition) came out at 95.8%.

`CNC(=O)N1N=C(c2ccc(N)cc2)c2cc3c(cc2CC1C)OCO3` (stereo not drawn): the parasite growth remaining, % of DMSO control (lower = more inhibition) was determined as 107%.

Consider `Fc1ccc(C(OCCN2CCN(CCCc3ccccc3)CC2)c2ccc(F)cc2)cc1`, for which the parasite growth remaining, % of DMSO control (lower = more inhibition) came to 9.78%.

With `CC(O)(CS(=O)(=O)c1ccc(F)cc1)C(=O)Nc1ccc(C#N)c(C(F)(F)F)c1` (stereo not drawn), the parasite growth remaining, % of DMSO control (lower = more inhibition) was found to be 102%.

Turning to `CNC(=O)c1ccc(N2C(=S)N(c3ccc(C#N)c(C(F)(F)F)c3)C(=O)C23CCC3)cc1F`, the parasite growth remaining, % of DMSO control (lower = more inhibition) amounted to 81.7%.

With `O=c1[nH]c2ccccc2n1CCCN1CCC(n2c(=O)[nH]c3cc(Cl)ccc32)CC1`, the parasite growth remaining, % of DMSO control (lower = more inhibition) came to 52.4%.

Regarding `CN(C)CCN(C)CCc1ccc(Cl)c(Cl)c1`, the parasite growth remaining, % of DMSO control (lower = more inhibition) was 32%.

`C[C@@H]1[C@@H](C(=O)C[C@H]2O[C@@H]3O[C@]4(C)CC[C@@H]5[C@H](C)CC[C@@H]([C@H]2C)[C@@]35OO4)O[C@@H]2O[C@]3(C)CC[C@H]4[C@H](C)CC[C@@H]1[C@@]24OO3`: the parasite growth remaining, % of DMSO control (lower = more inhibition) was determined as 7.59%.

In the case of `COc1cc([C@@H]2c3cc4c(cc3[C@H](O)[C@H]3COC(=O)[C@H]23)OCO4)cc(OC)c1OC`, the parasite growth remaining, % of DMSO control (lower = more inhibition) is 89.6%.

Take `Cc1cc(SCc2sc(-c3ccc(C(F)(F)F)c(F)c3)nc2C)ccc1OCC(=O)O`: the parasite growth remaining, % of DMSO control (lower = more inhibition) worked out at 88.1%.

In the case of `O=c1c(O)c(-c2ccc(O)c(O)c2)oc2cc(O)cc(O)c12`, the parasite growth remaining, % of DMSO control (lower = more inhibition) was 39%.

As for `C=C(C)[C@H]1Cc2c(ccc3c2O[C@@H]2COc4cc(OC)c(OC)cc4[C@@H]2C3=O)O1`, the parasite growth remaining, % of DMSO control (lower = more inhibition) came out at 94.4%.

Consider `Cc1sc2c(c1C)C(c1ccc(Cl)cc1)=N[C@@H](CC(=O)OC(C)(C)C)c1nnc(C)n1-2`, for which the parasite growth remaining, % of DMSO control (lower = more inhibition) came to 24.4%.

As to `CC1=C2C[C@@H]3[C@@H](CC=C4C[C@@H](O)CC[C@@]43C)[C@@H]2CC[C@]12O[C@H]1C[C@H](C)CN[C@H]1[C@H]2C`, the parasite growth remaining, % of DMSO control (lower = more inhibition) came to 16.2%.

`Cn1c(CCCC(=O)O)nc2cc(N(CCCl)CCCl)ccc21`: the parasite growth remaining, % of DMSO control (lower = more inhibition) is 81.5%.

The nature of another assay: qHTS profiling of the MIPE4 collection as inhibitors of Plasmodium falciparum (DD2) proliferation (Rep 2) (AID 743346). As to conditions: P. falciparum Dd2 in erythrocytes, SYBR Green DNA, 72 h; at 28.5 µM (top of the series) unless noted. An outline of the steps: as §1
Molecule `O=C(O)C(=O)c1cn(Cc2ccccc2)c2ccc(-c3ccc(OC(F)(F)F)cc3)cc12` showed a parasite growth, % of control (lower = inhibition) of 77.4%.

Molecule `Fc1ccc(C(OCCN2CCN(CCCc3ccccc3)CC2)c2ccc(F)cc2)cc1` returned a parasite growth, % of control (lower = inhibition) of 10.9%.

With `CN(C)CCN(C)CCc1ccc(Cl)c(Cl)c1`, the parasite growth, % of control (lower = inhibition) worked out at 18.2%.

The next assay is described as follows: qHTS profiling of the MIPE4 collection as inhibitors of Plasmodium falciparum (HB3) proliferation (AID 743347).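 Further: plate controls were DMSO vehicle wells for no effect and artemisinin wells for full effect.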 Conditions: P. falciparum HB3 in erythrocytes, SYBR Green DNA, 72 h; at 28.5 µM (top of the series) unless noted. An outline of the steps:
as §1
In turn, `COC1(CS(=O)c2ccccc2)CCN(CCc2c[nH]c3ccc(F)cc23)CC1` (stereo not drawn) displayed a growth, % of control of 35.7%.

Consider `CNC(=O)N1N=C(c2ccc(N)cc2)c2cc3c(cc2CC1C)OCO3` (stereo not drawn), for which the growth, % of control worked out at 248%.

The molecule `Fc1ccc(C(OCCN2CCN(CCCc3ccccc3)CC2)c2ccc(F)cc2)cc1` displayed a growth, % of control of 86.1%.

`CC(O)(CS(=O)(=O)c1ccc(F)cc1)C(=O)Nc1ccc(C#N)c(C(F)(F)F)c1` (stereo not drawn) came in with a growth, % of control of 81.9%.

The molecule `COc1cc([C@@H]2c3cc4c(cc3[C@H](O)[C@H]3COC(=O)[C@H]23)OCO4)cc(OC)c1OC` had a growth, % of control of 6.71%.

Experiment in another assay: not given
Conditions: Ebola virus entry assay, green fluorescence channel.
As for `Cc1ccc(-n2nc(C(C)(C)C)cc2NC(=O)Nc2ccc(OCCN3CCOCC3)c3ccccc23)cc1`, the efficacy was 134% (inactive).

With `CC(C)C[C@H](NC(=O)[C@H](CCc1ccccc1)NC(=O)CN1CCOCC1)C(=O)N[C@@H](Cc1ccccc1)C(=O)N[C@@H](CC(C)C)C(=O)[C@@]1(C)CO1`, the efficacy was -41% (inactive).

As for `C=CC(=O)Nc1cc2c(Nc3ccc(F)c(Cl)c3)ncnc2cc1OCCCN1CCOCC1`, the efficacy is 99.2% (inactive).

Take `Oc1cc(Cl)ccc1Oc1ccc(Cl)cc1Cl`: the efficacy was -133% (inactive).

`CC1=C(/C=C/C(C)=C/C=C/C(C)=C/C(=O)Nc2ccc(O)cc2)C(C)(C)CCC1`: the efficacy was -119% (inactive).

For the molecule `COc1ccc(C(=O)c2c(C)n(CCN3CCOCC3)c3ccccc23)cc1`, the efficacy is -40.9% (inactive).

On to `COc1cc(Nc2c(C#N)cnc3cc(OCCCN4CCN(C)CC4)c(OC)cc23)c(Cl)cc1Cl`, for which the efficacy is 56% (inactive).

As to `Fc1ccc(C(OCCN2CCN(CCCc3ccccc3)CC2)c2ccc(F)cc2)cc1`, the efficacy is -187% (inactive).

For `COc1cc2c(N3CCN(C(=O)Nc4ccc(OC(C)C)cc4)CC3)ncnc2cc1OCCCN1CCCCC1`, the efficacy is 52% (inactive).

For the molecule `O=c1[nH]c2ccccc2n1CCCN1CCC(n2c(=O)[nH]c3cc(Cl)ccc32)CC1`, the efficacy was 125% (inactive).

Take `O=c1oc2ccccc2c(O)c1C(CC(O)c1ccc(-c2ccc(Br)cc2)cc1)c1ccccc1` (stereo not drawn): the efficacy was 92.1% (inactive).

For `COc1cccc2c1C(=O)c1c(O)c3c(c(O)c1C2=O)C[C@@](O)(C(=O)CO)C[C@@H]3O[C@H]1C[C@H](N)[C@H](O)[C@H](C)O1`, the efficacy is 89.6% (inactive).

For `CN1CC[C@H](c2c(O)cc(O)c3c(=O)cc(-c4ccccc4Cl)oc23)[C@H](O)C1`, the efficacy is 58.1% (inactive).

Turning to `CCC1(C2=NCCN2)Cc2ccccc2O1` (stereo not drawn), the efficacy was 28% (inactive).

As to `CC1(CN2CCC(n3c(=O)[nH]c4ccccc43)CC2)OCc2ccccc2-n2cccc21` (stereo not drawn), the efficacy is 64.1% (inactive).

Regarding `COc1cc([C@@H]2c3cc4c(cc3[C@H](O)[C@H]3COC(=O)[C@H]23)OCO4)cc(OC)c1OC`, the efficacy was 25.2% (inactive).

As to `Cc1cc2c(C(C)C)c(O)c(O)c(C=O)c2c(O)c1-c1c(C)cc2c(C(C)C)c(O)c(O)c(C=O)c2c1O`, the efficacy was 104% (inactive).

On to `O=C1NCN(c2ccccc2)C12CCN(CC1COc3ccccc3O1)CC2` (stereo not drawn), for which the efficacy was -42.1% (inactive).

With `O=c1c(O)c(-c2ccc(O)c(O)c2)oc2cc(O)cc(O)c12`, the efficacy was -18.8% (inactive).

For `C=C(C)[C@H]1Cc2c(ccc3c2O[C@@H]2COc4cc(OC)c(OC)cc4[C@@H]2C3=O)O1`, the efficacy was 120% (inactive).

For `CN1C(=S)CN=C(c2ccccc2)c2cc(Cl)ccc21`, the efficacy was 37% (inactive).
